These results are taken from the supplement of paper PMC11732987, “Enantioselective OTUD7B fragment discovery through chemoproteomics screening and high-throughput optimisation” (Communications Chemistry, 2025).

What all share (assay): log2 ratio of Biotin-Ahx-Ub-VS probe labelling (fragment/DMSO); higher = less target engagement (more negative = stronger competition), active = hit call of the paper (q ≤ 0.05, log2 ratio ≤ -1)
What all share (conditions): compound concentration: 200 uM; treatment time: 3 h

For one test, the target named is T1, OTUD6B (UniProt Q8N6M0).
T1 sequence (whole entry): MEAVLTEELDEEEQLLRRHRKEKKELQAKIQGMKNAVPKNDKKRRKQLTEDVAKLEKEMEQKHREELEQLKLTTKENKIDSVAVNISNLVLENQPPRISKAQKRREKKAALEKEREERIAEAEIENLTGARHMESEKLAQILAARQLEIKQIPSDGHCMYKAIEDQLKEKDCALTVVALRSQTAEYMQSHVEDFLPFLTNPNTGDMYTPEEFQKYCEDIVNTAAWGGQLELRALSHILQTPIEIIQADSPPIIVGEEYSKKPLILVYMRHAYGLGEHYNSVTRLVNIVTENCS
In outline: (§1)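 HEK293T lysate, 495 µg per sample in Tris/CHAPS/IGEPAL buffer with protease inhibitors, was treated in triplicate with fragment at 200 µM or vehicle for 3 h and then with Biotin-Ahx-Ub-VS at 0.5 µM final for 1 h. Labelled DUBs were NeutrAvidin-enriched, digested with LysC and trypsin, and run by diaPASEF LC-MS/MS. Spectronaut label-free quantities were global-median-normalised, and values are average log2 fragment/vehicle ratios by unpaired t-test on proteins with ≥2 unique peptides.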

For a further test, the target named is T2, OTUD7B (UniProt Q6GQQ9).
T2 sequence (whole entry): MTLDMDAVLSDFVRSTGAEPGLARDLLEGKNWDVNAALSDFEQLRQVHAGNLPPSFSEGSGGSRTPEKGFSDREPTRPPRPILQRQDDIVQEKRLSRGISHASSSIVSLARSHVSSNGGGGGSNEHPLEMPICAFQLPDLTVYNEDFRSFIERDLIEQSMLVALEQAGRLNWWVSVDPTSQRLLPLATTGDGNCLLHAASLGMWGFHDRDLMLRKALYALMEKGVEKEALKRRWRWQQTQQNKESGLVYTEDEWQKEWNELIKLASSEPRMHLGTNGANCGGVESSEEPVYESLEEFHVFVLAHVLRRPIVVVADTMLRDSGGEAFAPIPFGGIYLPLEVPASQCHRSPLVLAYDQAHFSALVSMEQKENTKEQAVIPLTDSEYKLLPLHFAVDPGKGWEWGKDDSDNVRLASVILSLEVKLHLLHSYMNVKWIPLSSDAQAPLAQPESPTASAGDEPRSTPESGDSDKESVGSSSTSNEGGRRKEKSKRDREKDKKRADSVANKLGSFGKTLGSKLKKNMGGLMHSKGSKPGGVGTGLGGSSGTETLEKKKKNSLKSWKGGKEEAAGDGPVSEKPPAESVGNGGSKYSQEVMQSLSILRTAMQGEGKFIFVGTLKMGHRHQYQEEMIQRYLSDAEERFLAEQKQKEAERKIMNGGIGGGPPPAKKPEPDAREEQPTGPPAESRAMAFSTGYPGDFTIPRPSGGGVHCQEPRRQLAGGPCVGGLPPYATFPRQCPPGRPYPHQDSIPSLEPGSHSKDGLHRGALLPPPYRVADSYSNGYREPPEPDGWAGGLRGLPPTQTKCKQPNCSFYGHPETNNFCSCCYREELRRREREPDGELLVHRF
In outline: as §1

A further test concerns the target PRPF8 (UniProt Q6P2Q9). In outline:
as §1

The target in the next test is T3, PSMD7 (UniProt P51665).
T3 sequence (whole entry): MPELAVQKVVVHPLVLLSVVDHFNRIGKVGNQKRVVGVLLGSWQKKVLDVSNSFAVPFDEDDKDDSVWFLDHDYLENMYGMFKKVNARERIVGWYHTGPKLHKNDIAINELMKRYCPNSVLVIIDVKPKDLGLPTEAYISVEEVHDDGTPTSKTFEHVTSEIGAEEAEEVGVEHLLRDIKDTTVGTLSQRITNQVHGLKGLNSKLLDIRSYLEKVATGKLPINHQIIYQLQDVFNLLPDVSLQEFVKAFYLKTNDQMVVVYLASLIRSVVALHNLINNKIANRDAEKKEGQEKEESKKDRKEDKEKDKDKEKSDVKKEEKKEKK
In outline: as §1

Another test has as its target UCHL1 (UniProt P09936). In outline:
as §1

The next test deals with T4, UCHL3 (UniProt P15374).
T4 sequence (whole entry): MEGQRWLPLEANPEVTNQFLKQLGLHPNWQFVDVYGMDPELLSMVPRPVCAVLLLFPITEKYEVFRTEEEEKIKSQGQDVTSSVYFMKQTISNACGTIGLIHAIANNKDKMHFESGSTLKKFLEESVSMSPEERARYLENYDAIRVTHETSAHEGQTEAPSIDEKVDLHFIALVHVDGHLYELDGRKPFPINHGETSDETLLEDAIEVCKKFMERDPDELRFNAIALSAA
The procedure, abridged: as §1

The target of the next test is T5, UCHL5 (UniProt Q9Y5K5).
T5 sequence (whole entry): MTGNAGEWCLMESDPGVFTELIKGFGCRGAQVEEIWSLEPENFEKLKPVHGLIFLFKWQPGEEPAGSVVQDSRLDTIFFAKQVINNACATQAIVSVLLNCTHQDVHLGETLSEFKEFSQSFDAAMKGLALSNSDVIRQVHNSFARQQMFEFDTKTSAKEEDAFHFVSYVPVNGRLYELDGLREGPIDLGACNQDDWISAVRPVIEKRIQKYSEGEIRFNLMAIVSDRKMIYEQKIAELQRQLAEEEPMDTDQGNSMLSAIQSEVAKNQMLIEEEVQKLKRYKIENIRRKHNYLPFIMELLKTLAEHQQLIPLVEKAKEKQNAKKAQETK
In outline: as §1

For the next test, the target named is USP10 (UniProt Q14694). In outline: as §1
The next test addresses T6, USP15 (UniProt Q9Y4E8).
T6 sequence (whole entry): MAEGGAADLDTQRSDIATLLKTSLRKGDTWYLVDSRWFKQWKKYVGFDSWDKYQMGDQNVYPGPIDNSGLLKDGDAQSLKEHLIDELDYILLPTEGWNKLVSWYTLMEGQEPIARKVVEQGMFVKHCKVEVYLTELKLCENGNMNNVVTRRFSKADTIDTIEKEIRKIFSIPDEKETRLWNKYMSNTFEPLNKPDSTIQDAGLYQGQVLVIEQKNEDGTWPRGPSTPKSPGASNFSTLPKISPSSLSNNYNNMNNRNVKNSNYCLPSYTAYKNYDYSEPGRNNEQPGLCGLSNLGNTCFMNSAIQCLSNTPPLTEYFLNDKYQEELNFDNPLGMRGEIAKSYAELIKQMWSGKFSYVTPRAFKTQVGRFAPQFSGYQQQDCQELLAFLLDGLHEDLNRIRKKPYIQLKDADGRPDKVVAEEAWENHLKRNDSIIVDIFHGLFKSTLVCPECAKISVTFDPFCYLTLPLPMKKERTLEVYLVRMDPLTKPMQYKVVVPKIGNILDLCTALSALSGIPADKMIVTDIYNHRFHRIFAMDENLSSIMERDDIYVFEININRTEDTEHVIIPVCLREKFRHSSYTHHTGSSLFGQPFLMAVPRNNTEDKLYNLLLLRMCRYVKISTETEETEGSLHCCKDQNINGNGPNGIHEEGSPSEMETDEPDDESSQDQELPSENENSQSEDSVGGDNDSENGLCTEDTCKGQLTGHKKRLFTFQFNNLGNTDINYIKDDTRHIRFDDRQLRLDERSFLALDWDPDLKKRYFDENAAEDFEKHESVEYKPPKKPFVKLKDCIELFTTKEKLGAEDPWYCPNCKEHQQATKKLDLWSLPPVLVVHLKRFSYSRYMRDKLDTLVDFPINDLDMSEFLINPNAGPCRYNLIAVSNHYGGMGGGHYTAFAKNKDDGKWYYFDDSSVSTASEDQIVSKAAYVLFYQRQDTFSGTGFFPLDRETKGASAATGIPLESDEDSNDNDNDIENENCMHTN
The procedure, abridged: as §1

A further test has as its target USP16 (UniProt Q9Y5T5). In outline:
as §1

Each structure is given as a SMILES string. A number with no mark means an inactive call.

Sequence of USP16 (Q9Y5T5 whole entry, looked up): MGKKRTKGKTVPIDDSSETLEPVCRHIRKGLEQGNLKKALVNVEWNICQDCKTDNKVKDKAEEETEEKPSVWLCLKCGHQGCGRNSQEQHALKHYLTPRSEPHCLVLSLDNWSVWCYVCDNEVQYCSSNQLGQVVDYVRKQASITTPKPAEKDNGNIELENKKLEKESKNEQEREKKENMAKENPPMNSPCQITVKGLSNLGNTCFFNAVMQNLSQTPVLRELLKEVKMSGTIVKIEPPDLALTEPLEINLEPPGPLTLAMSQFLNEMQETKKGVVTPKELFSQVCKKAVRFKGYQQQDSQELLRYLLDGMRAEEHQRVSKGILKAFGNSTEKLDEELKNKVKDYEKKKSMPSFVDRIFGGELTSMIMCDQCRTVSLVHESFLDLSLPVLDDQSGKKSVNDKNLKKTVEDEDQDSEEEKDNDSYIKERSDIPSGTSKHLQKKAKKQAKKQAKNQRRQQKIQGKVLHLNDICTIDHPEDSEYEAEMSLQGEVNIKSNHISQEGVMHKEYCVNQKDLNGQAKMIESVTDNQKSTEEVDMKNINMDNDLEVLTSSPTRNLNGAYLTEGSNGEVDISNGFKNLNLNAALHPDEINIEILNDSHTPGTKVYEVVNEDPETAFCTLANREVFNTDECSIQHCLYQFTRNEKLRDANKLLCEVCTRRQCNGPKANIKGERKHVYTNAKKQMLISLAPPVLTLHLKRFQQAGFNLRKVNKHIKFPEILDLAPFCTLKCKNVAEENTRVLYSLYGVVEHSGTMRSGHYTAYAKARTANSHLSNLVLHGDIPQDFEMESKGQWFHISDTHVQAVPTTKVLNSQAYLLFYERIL
Sequence of UCHL1 (P09936 whole entry, looked up): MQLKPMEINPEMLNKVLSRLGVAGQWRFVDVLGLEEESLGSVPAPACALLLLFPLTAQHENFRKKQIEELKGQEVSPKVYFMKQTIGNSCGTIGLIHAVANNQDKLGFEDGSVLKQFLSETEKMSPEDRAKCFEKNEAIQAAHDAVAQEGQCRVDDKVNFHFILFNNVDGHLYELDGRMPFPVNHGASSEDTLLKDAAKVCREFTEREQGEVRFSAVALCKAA
Sequence of USP10 (Q14694 whole entry): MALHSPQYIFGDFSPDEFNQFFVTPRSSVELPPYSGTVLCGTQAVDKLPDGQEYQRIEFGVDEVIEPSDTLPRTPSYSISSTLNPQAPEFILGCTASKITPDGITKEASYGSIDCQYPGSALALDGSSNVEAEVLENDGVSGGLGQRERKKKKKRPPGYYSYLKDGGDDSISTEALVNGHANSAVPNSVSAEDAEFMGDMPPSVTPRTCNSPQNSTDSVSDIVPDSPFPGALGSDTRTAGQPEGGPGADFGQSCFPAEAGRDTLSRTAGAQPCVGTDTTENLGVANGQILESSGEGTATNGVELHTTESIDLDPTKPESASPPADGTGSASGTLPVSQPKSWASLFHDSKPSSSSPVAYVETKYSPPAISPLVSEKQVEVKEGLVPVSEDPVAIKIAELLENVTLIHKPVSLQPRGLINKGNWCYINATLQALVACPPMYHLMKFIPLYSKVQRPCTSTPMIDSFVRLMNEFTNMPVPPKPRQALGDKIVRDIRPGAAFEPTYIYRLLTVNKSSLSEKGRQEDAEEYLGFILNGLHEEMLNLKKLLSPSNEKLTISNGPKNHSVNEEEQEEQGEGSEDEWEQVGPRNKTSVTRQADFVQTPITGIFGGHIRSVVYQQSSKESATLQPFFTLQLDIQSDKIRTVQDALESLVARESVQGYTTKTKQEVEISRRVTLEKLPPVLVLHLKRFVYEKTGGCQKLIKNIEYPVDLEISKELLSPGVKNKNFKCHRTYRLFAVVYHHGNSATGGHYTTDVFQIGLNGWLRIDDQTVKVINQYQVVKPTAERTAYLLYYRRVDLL

For the compound `Cc1ccc2nnc(CNC(=O)CCl)n2c1`, the “log2 ratio of Biotin-Ahx-Ub-VS probe labelling” value was 0.146 in the test with OTUD6B; -0.395 with OTUD7B; 0.153 with PRPF8; 0.238 in the test with PSMD7; -1 (active) with UCHL1; 0.34 in the test with UCHL3. Besides, the “log2 ratio of Biotin-Ahx-Ub-VS probe labelling” value was -0.0479 in the test with UCHL5, -0.0942 with USP10, -0.0934 in the test with USP15 and -0.0611 in the test with USP16.
